Screening data as filed in PubChem BioAssay.
Only some compounds are listed: those with a hit (about 0.74% of all), similar ones and a draw of the others.
Vif-A3G inh: Vif-A3G binding inhibition. AID 602310. Potency, µM (highest dose often 46.1 µM), usual class: inhibitors. 410,000 compounds, 0.076% hits. HeLa A3G-eYFP + Vif (tagged APOBEC3G with the HIV-1 protein that degrades it), YFP fluorescence, overnight. Q9HC16; further: nearly all actives have a fitted effect of over 60% in size
Target sequence (Q9HC16 whole entry, looked up): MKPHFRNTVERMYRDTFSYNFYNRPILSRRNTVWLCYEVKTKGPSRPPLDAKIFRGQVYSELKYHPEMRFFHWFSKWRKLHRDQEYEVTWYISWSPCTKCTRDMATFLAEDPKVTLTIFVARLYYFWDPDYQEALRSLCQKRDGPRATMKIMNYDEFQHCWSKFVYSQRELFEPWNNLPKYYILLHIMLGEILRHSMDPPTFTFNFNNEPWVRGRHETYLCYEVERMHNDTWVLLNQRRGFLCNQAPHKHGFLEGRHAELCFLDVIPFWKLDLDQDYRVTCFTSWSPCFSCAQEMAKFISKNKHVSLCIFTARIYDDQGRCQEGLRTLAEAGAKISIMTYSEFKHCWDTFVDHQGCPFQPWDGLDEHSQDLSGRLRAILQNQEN
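HeLa cells stably expressing Vif and C-terminally eYFP-tagged A3G, seeded overnight at 37 deg C, then exposed to compound by pintool overnight at 37 deg C. Rise in yellow fluorescence (Ex 488/Em 500-530, Acumen) marks blocked Vif-driven A3G degradation.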
Glioma ERSR ind: ER stress response induction in glioma; U87-MG GRP78 promoter luciferase reporter, 16 h; Potency, µM, actives largely listed as activators; 420,000 compounds, 0.02% hits; further: series mostly up to about 76 µM; nearly all actives have a fitted effect of over 35% in size
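ERSR induction read as luciferase luminescence (Bright-Glo, 10 min at room temperature) in stably transfected human U87-MG glioma cells exposed to compounds for 16 h, using GRP78 as sensor.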
Vif-A3F inh: blocks the Vif interaction with APOBEC3F | HeLa A3F-eYFP + Vif (tagged APOBEC3F with the HIV-1 protein that degrades it), YFP fluorescence increase | AID 602313 | Potency, µM (doses to about 46.1 µM) | 390,000 compounds, 0.2% hits; further: nearly all actives have a fitted effect of over 65% in size
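HeLa cells stably expressing Vif plus C-terminally eYFP-tagged A3F were seeded, incubated overnight at 37 deg C, dosed with compound, incubated overnight again at 37 deg C. Yellow fluorescence (Ex 488/Em 500-530) reported blocked Vif-mediated A3F-eYFP degradation.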
PINK1 modulator: PINK1 expression modulation; PINK1 immunofluorescence, high-content cytometry, 24 h; Potency, µM (top dose mostly 76.6 µM), usual class: activators; 410,000 compounds, 0.2% hits; active means well fitted activation curve with a large enough effect; inconclusive means small, poorly fitted or top-dose-only effect; cell line not stated here; further: nearly all actives have a fitted effect of over 65% in size
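Decision-based qHTS: stable cells, 24 h exposure to five compound concentrations, CCCP as control. Fixed cells stained for PINK1 plus nuclear, mitochondrial and cell markers, cytometer read.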
LDHA block: LDHA (human) enzyme inhibition; P00338; purified LDHA, NADH/diaphorase-resazurin fluorescence; active compounds read low; activity change, % (values are at about 110 or 230 µM); 480,000 compounds, 0.15% hits; AID 1347041; in the data active means activity change below about -30%; inconclusive means mostly about -25% to -30%
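Resorufin fluorescence (ex540/em590), read at 0 and 20 min after diaphorase/resazurin addition, reports the NADH left after a 5 min room-temperature reaction of 2 nM human LDH5 with 0.06 mM NADH and 0.2 mM pyruvate.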
pAkt inh: inhibitors of Akt phosphorylation; Neuro2A IGF-stimulated pAkt S473 HTRF, 20 min; active compounds read low; activity change, % for hits at 50 µM; 360,000 compounds, 0.32% hits; AID 651550; in the data active means activity change below about -80%; inconclusive means mostly about -51% to -80%
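Neuro2A cells (4,500/well, DMEM with 0.5% FBS) were treated with compound at a single 50 µM final concentration, stimulated with 6 nM IGF for 20 min at 37 °C, and lysed. Phospho-Akt Ser473 was read by HTRF as 665/615 ratio ×10^4.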
A number is an active result; - = inactive; ? = inconclusive; . = no result given; ! = not confirmed by another sample. Unless noted, the call rests on the fitted dose curve; in most records, active means well fitted curve in the direction sought with a large enough effect; inconclusive means small, poorly fitted or top-dose-only effect, or another doubt; inactive means no such curve, though single readings can be large; an effect the other way counts as inactive or inconclusive.

SMILES	Vif-A3G inh	Glioma ERSR ind	Vif-A3F inh	PINK1 modulator	LDHA block	pAkt inh
COc1cc(/C=C2/SC(=S)N(CCC(=O)Nc3ccccc3)C2=O)cc(OC)c1OC	?	-	11µM	-	-	-
CCOc1ccc2nc(Nc3nc(CSc4nnnn4-c4ccccc4)cc(=O)[nH]3)nc(C)c2c1	-	-	-	-	-	-
COC(=O)c1cccc(S(=O)(=O)N(Cc2ccco2)Cc2cc3ccc(OC)cc3[nH]c2=O)c1	-	-	-	14.1µM	-	-
Brc1cccc(CNCCSc2nnnn2-c2ccccc2)c1	-	-	-	-	-	.
Cn1c(=O)[nH]c(=O)c2c1nc(OC(=O)c1ccccc1)n2CC(O)COc1ccccc1 (stereo not drawn)	-	-	-	-	-	-126%
CCc1ccc(NC(=O)Nc2ccc3c(c2)N(C)C(=O)CS3)cc1	-	-	-	17.8µM	-	-
O=[N+]([O-])c1ccc(N2CCN(C(=S)NC3CCCCC3)CC2)cc1	-	-	-	-	-	-112%
O=C(O)CN1C(=O)/C(=C\c2cc(Br)ccc2OCc2ccc(F)cc2)SC1=S	-	-	-	-	-34.0	-
COc1ccc(-c2noc(-c3ccccc3C(=O)NCc3ccco3)n2)cc1	-	-	-	-	-	-110.0%
O=c1c2ccccc2c(-c2cccs2)nn1CC(O)COCc1cccs1 (stereo not drawn)	.	.	.	.	-	.
O=C(COC(=O)C1COc2ccccc2O1)NC1CCCCC1 (stereo not drawn)	-	-	-	-	-	-
Nc1c(C(=O)Nc2c(Cl)cccc2Cl)sc2nc(-c3cccnc3)ccc12	.	.	.	.	-	.
O=C(c1ccco1)N1CCN(c2ccccc2F)CC1	-	-	-	-	-	-117%
Cc1ccc(-n2c3c(c(=O)[nH]c2=O)C(C(F)(F)F)(C(F)(F)F)N=C(c2ccncc2)N3)cc1	.	.	.	.	-	.
O=C(NC1CC1)c1cccc2c1C(=O)c1ccc(N3CCC(Cc4ccccc4)CC3)cc1S2(=O)=O	?	-	22.4µM	-	-	-
Cc1ccc(NC(=O)C2CCN(C(=O)N3CCOc4ccccc43)CC2)c(Cl)c1	.	.	.	.	-	.
Cc1ccc(NC(=O)COc2cccc(/C=C3\SC(=S)N(CCC(=O)O)C3=O)c2)cc1Cl	-	-	-	-	-36	-
CN(C)c1ccc(N/C=C/C(=O)C(C)(C)C)cc1	-	-	-	-	-	-113.7%
COc1cc(/C=C(/C#N)C(=O)NCCCc2ccccc2)ccc1OCC(=O)O	-	-	-	-	-34	-
CCOc1ccc(Nc2nc3ccccc3nc2NS(=O)(=O)c2ccc(F)cc2)cc1	.	.	.	.	-	.
COc1ccc(-n2cnc3cc(C(=O)N4CCCCC4)ccc3c2=O)cc1Cl	.	.	.	.	-	.
Cn1c(=O)[nH]c(=O)c2c1nc(Sc1ccccc1)n2Cc1ccccc1Cl	.	.	.	.	-	.
Cc1ccc(NC(=O)Cc2nnc(SCC(=O)c3ccc(C#N)cc3)n2C)cc1C	.	.	.	.	-	.
O=C(CCc1ncc(-c2c(F)cccc2F)o1)N1CCSCC1	.	.	.	.	-	.
O=C1C(Cl)=C(NCCc2ccccc2)C(=O)c2ccccc21	13µM	-	8.9µM	-	-	-
SMILES	Vif-A3G inh	Glioma ERSR ind	Vif-A3F inh	PINK1 modulator	LDHA block	pAkt inh
CC(C)Sc1nc2c(c(=O)[nH]c(=O)n2C)n1Cc1ccc(Cl)cc1	-	-	-	-	-	-
O=C(Cn1nc(CNc2ccc(Br)cc2)[n+]2c1CCCCC2)c1ccc([N+](=O)[O-])cc1	-	-	-	40µM	-	-
CCn1c(SCC(=O)N2CCc3ccccc32)nnc1-c1ccncc1	-	-	-	-	-38.6	-
COc1ccc(C(=O)Nc2ccc(Cl)c(Cl)c2)c(OC)n1	-	-	-	-	-	-129.1%
Nc1nc(N2CCCCC2)nc2ccccc12	-	-	-	-	-	.
O=C(NC1CCCC1)c1cc(-c2cccs2)on1	-	?	-	-	-38.7!	-
COc1ccc2nc3sc(C(=O)O)cc3cc2c1	.	.	.	.	-	.
CCCCCCCn1c2c(c(=N)c3ccccc31)CCC2	-	-	-	20µM	-	-
COc1cccc(NC(=O)c2nnn(Cc3nc(-c4ccc(OC(C)C)cc4)oc3C)c2N)c1	.	.	.	.	-	.
c1ccc(C(NCCNC(c2ccccc2)c2ccccc2)c2ccccc2)cc1	-	-	?	39.8µM	-	-
NC(=O)NC(=O)CSc1ccc2ccccc2n1	.	.	.	.	-	.
CN(C)c1ccc(/C=C/c2ccc3c4ccccc4ccc3[n+]2-c2ccccc2)cc1	-	-	-	8.9µM!	-	-
Cc1ccc2oc(N3CCN(C(=O)c4cccc(C#N)c4)CC3)nc2n1	.	.	.	.	-	.
c1ccc(CN2CCOCC2)nc1	-	-	-	-	-	-
O=C(O)c1csc2ccccc12	.	.	.	.	-	.
Cc1ccc(S(=O)(=O)CCc2nc3ccccc3s2)cc1C	-	-	-	-	-	.
CN(C)c1ccc(/C=C/c2nccc3ccccc23)cc1	11µM	-	.	-	-	.
COc1cccc(N2CCN(Cc3nc4ccccc4c(=O)[nH]3)CC2)c1	-	-	-	-	-	-
CNc1nc(-c2cc3c4c(c2)CC(=O)N4CCC3)cs1	.	.	.	.	-	.
O=C(NC1CCCc2ccccc21)c1csc2c1CCCCC2 (stereo not drawn)	.	.	.	.	-	.
Cn1c(=NC(=O)C2CCN(S(=O)(=O)c3cccs3)CC2)sc2ccccc21	-	-	-	-	-	-91%!
CCOC(=O)c1c(-c2ccccc2)csc1NC(=O)C(C)NCCCN1CCOCC1 (stereo not drawn)	-	-	-	-	-34	-
CC(C)(C)NC(=O)NC(=O)COC(=O)c1cc(-c2cccs2)nc2ccccc12	.	.	.	.	-	.
COc1cc(C)c(Cl)cc1S(=O)(=O)N1CCCC1	-	-	-	-	-	-
Cc1ccc2cc3c(N)c(C(=O)Nc4c(C)[nH]c(=O)[nH]c4=O)sc3nc2c1	?	-	?	31.6µM	-	-
SMILES	Vif-A3G inh	Glioma ERSR ind	Vif-A3F inh	PINK1 modulator	LDHA block	pAkt inh
CC(=O)Sc1nc(-c2ccccc2)[nH]c1S(=O)(=O)c1ccc(C)cc1	-	-	-	-	-	-
Cn1cc(/C=C/c2cc[n+](C)cc2)c2cc(Cl)ccc21	?	-	?	?	-	-
C[C@@H]1O[C@@H](O[C@@H]2C(=O)c3c(O)cc(O)cc3O[C@H]2c2ccc(O)c(O)c2)[C@H](O)[C@H](O)[C@H]1O	11.2µM	-	-	-	-	-
Cc1[nH]nc2c1C(=O)CC(C)(C)C2	-	-	-	-	-	-110.2%
COc1cc([C@@H]2[C@H]3CN(C)CC=C3C(C#N)=C(N)C2(C#N)C#N)cc2c1OCO2	-	-	-	18µM	-	-
COc1ccccc1NC(C)=[N+](C)CCNS(=O)(=O)c1ccc(Cl)cc1	-	-	-	-	-73.7	-
CN(C)c1ccc(/C=C/c2cnnc3ccccc23)cc1	8.9µM	-	.	?	-	.
O=C(NC1CCCC1)c1cc(-c2ccccc2O)on1	-	-	-	-	-	-
